Entries with a potency or affinity are not part of this list.
These molecules were tested on Klebsiella pneumoniae. Settings: Concentration 32 ug.mL-1; ASSAY_TEST Inhibition of Bacterial Growth; detection method Absorption (OD600); MEDIA CAMHB; plate type 384well; NBS; CORNING #3640; time 18 hr.

Question: For `COc1cccc(N(C)c2cccc(OC)c2-c2ccc([N+](=O)[O-])cc2C)c1`, which Inhibition is on record?
Answer: 4.9%

Question: `O=[N+]([O-])c1ccc2c3ccccc3n(-c3ccccc3)c2c1` was tested. Which Inhibition did it give?
Answer: 5.72%

Question: `O=[N+]([O-])c1ccc(-c2ccccc2Nc2ccccc2Br)cc1` was tested. Which Inhibition did it give?
Answer: 7.18%

Question: `CN(c1ccccc1)c1ccccc1-c1ccc([N+](=O)[O-])cc1` was tested. Which Inhibition did it give?
Answer: 13.85%

Question: With `O=[N+]([O-])c1ccc(-c2c(Nc3ccccc3)ccc3ccccc23)cc1` as the molecule, how does the Inhibition read?
Answer: -5.26%

Question: With `Cc1cc([N+](=O)[O-])ccc1-c1ccccc1N(C)c1ccccc1` as the molecule, how does the Inhibition read?
Answer: -15.08%

Question: With `O=[N+]([O-])c1ccc(-c2ccccc2Nc2ccccc2)c(Cl)c1` as the molecule, how does the Inhibition read?
Answer: 13.74%

Question: For `O=[N+]([O-])c1ccc(-c2ccccc2N(Cc2ccccc2)c2ccccc2)cc1`, which Inhibition is on record?
Answer: 8.4%

Question: How did the Inhibition turn out when `Cc1cccc(C)c1Nc1ccccc1-c1ccccc1[N+](=O)[O-]` was run?
Answer: 2.08%

Question: Which Inhibition does the source give for `O=[N+]([O-])c1ccc(-c2ccccc2Nc2ccccc2)cc1F` here?
Answer: 14.23%

Question: `Cc1cc(C)c(Nc2ccccc2-c2ccc([N+](=O)[O-])cc2)c(C)c1` was tested. Which Inhibition did it give?
Answer: -16.56%

Question: How did the Inhibition turn out when `COc1cccc(Nc2ccccc2)c1-c1c(Cl)cc(Br)cc1Cl` was run?
Answer: 24.48%

Question: `c1ccc(Nc2ccccc2-c2ncccn2)cc1` was tested. Which Inhibition did it give?
Answer: 8.33%

Question: How did the Inhibition turn out when `Clc1cc(Br)cc(Cl)c1-c1ccccc1Nc1ccccc1` was run?
Answer: 1.2%

Question: With `Cc1ccccc1Nc1ccccc1-c1ccc([N+](=O)[O-])cc1` as the molecule, how does the Inhibition read?
Answer: -1.35%

Question: `O=[N+]([O-])c1ccc(-c2c(Nc3ccccc3)cccc2-c2ccccc2)cc1` was tested. Which Inhibition did it give?
Answer: 6.43%

Question: With `COc1cc([N+](=O)[O-])ccc1-c1c(Nc2ccccc2)cccc1OC` as the molecule, how does the Inhibition read?
Answer: 14.15%

Question: `CC(=O)c1ccc(-c2ccccc2Nc2ccccc2)cc1` was tested. Which Inhibition did it give?
Answer: 4.21%

Question: With `COc1cc([N+](=O)[O-])ccc1-c1ccccc1Nc1ccccc1` as the molecule, how does the Inhibition read?
Answer: 18.46%

Question: Which Inhibition does the source give for `COc1cccc(Nc2ccccc2)c1-c1ccc([N+](=O)[O-])cc1` here?
Answer: -2.96%

Question: How did the Inhibition turn out when `O=[N+]([O-])c1ccc(-c2ccccc2Nc2ccccc2)cc1` was run?
Answer: -3.59%

Question: How did the Inhibition turn out when `O=[N+]([O-])c1ccc(-c2ccccc2Nc2ccccc2)cc1C(F)(F)F` was run?
Answer: 20.57%

Question: `O=[N+]([O-])c1ccc(-c2cccc3c2[nH]c2ccccc23)cc1` was tested. Which Inhibition did it give?
Answer: 2.37%

Question: Which Inhibition does the source give for `N#Cc1ccc(-c2ccccc2Nc2ccccc2)cc1` here?
Answer: 9.14%

Question: Which Inhibition does the source give for `COc1ccc(Nc2ccccc2-c2ccc([N+](=O)[O-])cc2)cc1` here?
Answer: 12.08%

Question: How did the Inhibition turn out when `O=[N+]([O-])c1cc(Cl)c(-c2ccccc2Nc2ccccc2)c(Cl)c1` was run?
Answer: -1.39%

Question: How did the Inhibition turn out when `CC[C@@H](Nc1ccccc1-c1c(Cl)cc(Br)cc1Cl)c1ccccc1` was run?
Answer: 20.15%

The molecules below were run on Candida albicans. Settings: 32 ug/mL.

Question: Which Inhibition does the source give for `COc1cccc(N(C)c2cccc(OC)c2-c2ccc([N+](=O)[O-])cc2C)c1` here?
Answer: 3.58%

Question: `O=[N+]([O-])c1ccc2c3ccccc3n(-c3ccccc3)c2c1` was tested. Which Inhibition did it give?
Answer: 8.19%

Question: `O=[N+]([O-])c1ccc(-c2ccccc2Nc2ccccc2Br)cc1` was tested. Which Inhibition did it give?
Answer: 4.47%

Question: With `CN(c1ccccc1)c1ccccc1-c1ccc([N+](=O)[O-])cc1` as the molecule, how does the Inhibition read?
Answer: 4.63%

Question: How did the Inhibition turn out when `O=[N+]([O-])c1ccc(-c2c(Nc3ccccc3)ccc3ccccc23)cc1` was run?
Answer: 1.64%

Question: For `Cc1cc([N+](=O)[O-])ccc1-c1ccccc1N(C)c1ccccc1`, which Inhibition is on record?
Answer: 5.96%

Question: Which Inhibition does the source give for `O=[N+]([O-])c1ccc(-c2ccccc2Nc2ccccc2)c(Cl)c1` here?
Answer: 10.1%

Question: How did the Inhibition turn out when `O=[N+]([O-])c1ccc(-c2ccccc2N(Cc2ccccc2)c2ccccc2)cc1` was run?
Answer: 8.51%

Question: Which Inhibition does the source give for `Cc1cccc(C)c1Nc1ccccc1-c1ccccc1[N+](=O)[O-]` here?
Answer: 6.73%

Question: How did the Inhibition turn out when `O=[N+]([O-])c1ccc(-c2ccccc2Nc2ccccc2)cc1F` was run?
Answer: 8.22%

Question: `Cc1cc(C)c(Nc2ccccc2-c2ccc([N+](=O)[O-])cc2)c(C)c1` was tested. Which Inhibition did it give?
Answer: 7.08%

Question: Which Inhibition does the source give for `COc1cccc(Nc2ccccc2)c1-c1c(Cl)cc(Br)cc1Cl` here?
Answer: 23.8%

Question: `c1ccc(Nc2ccccc2-c2ncccn2)cc1` was tested. Which Inhibition did it give?
Answer: 12.1%

Question: With `Clc1cc(Br)cc(Cl)c1-c1ccccc1Nc1ccccc1` as the molecule, how does the Inhibition read?
Answer: 5.55%

Question: Which Inhibition does the source give for `Cc1ccccc1Nc1ccccc1-c1ccc([N+](=O)[O-])cc1` here?
Answer: -0.09%

Question: `O=[N+]([O-])c1ccc(-c2c(Nc3ccccc3)cccc2-c2ccccc2)cc1` was tested. Which Inhibition did it give?
Answer: 7.71%

Question: For `COc1cc([N+](=O)[O-])ccc1-c1c(Nc2ccccc2)cccc1OC`, which Inhibition is on record?
Answer: 5.26%

Question: With `CC(=O)c1ccc(-c2ccccc2Nc2ccccc2)cc1` as the molecule, how does the Inhibition read?
Answer: 1.55%

Question: Which Inhibition does the source give for `COc1cc([N+](=O)[O-])ccc1-c1ccccc1Nc1ccccc1` here?
Answer: 5.71%

Question: For `COc1cccc(Nc2ccccc2)c1-c1ccc([N+](=O)[O-])cc1`, which Inhibition is on record?
Answer: 7.07%

Question: For `O=[N+]([O-])c1ccc(-c2ccccc2Nc2ccccc2)cc1`, which Inhibition is on record?
Answer: 9.3%

Question: With `O=[N+]([O-])c1ccc(-c2ccccc2Nc2ccccc2)cc1C(F)(F)F` as the molecule, how does the Inhibition read?
Answer: 12.5%

Question: How did the Inhibition turn out when `O=[N+]([O-])c1ccc(-c2cccc3c2[nH]c2ccccc23)cc1` was run?
Answer: 4.69%

Question: How did the Inhibition turn out when `N#Cc1ccc(-c2ccccc2Nc2ccccc2)cc1` was run?
Answer: 10.8%

Question: How did the Inhibition turn out when `COc1ccc(Nc2ccccc2-c2ccc([N+](=O)[O-])cc2)cc1` was run?
Answer: 5.77%

Question: With `O=[N+]([O-])c1cc(Cl)c(-c2ccccc2Nc2ccccc2)c(Cl)c1` as the molecule, how does the Inhibition read?
Answer: 6.95%

Question: Which Inhibition does the source give for `CC[C@@H](Nc1ccccc1-c1c(Cl)cc(Br)cc1Cl)c1ccccc1` here?
Answer: 9.45%
